F508del corr – correctors of CFTR F508del function in bronchial epithelial cells; CFBE cells, YFP halide quenching; stimulated with forskolin plus potentiator P3; % fluorescence drop versus neutral controls; 350,000 compounds, 0.36% hits; activity (quench increase), % at 7.58 µM; AID 720511;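 active means mean added fluorescence quench of at least 8% versus neutral control, with both replicates also reaching 8%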;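 further: cells transiently co-express mutant CFTR-F508del with the halide-sensitive YFP; corrector assay measuring rescue of mutant channel to the surface after 24 h compound exposure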
FGF22 binding – binders of recombinant human FGF22 by thermal shift; 340,000 compounds, 1.5% hits; Q9HCT0; AID 651658; activity (Tm shift, normalised), % at 9.99 µM; SYPRO orange fluorescence; percent of sucrose octasulfate shift, DMSO zero;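 active means mean Tm shift, scaled 0 neutral to 100 positive control, at about 1.3% or above, every replicate too, limit read from the data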
Target sequence (Q9HCT0 whole entry, looked up): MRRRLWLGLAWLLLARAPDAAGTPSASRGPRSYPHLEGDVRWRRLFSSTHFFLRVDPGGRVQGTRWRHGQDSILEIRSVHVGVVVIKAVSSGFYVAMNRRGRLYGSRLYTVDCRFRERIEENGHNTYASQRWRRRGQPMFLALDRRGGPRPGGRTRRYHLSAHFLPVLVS
Vif inh – HIV Vif inhibition; AID 602346; inhibition, % at 7.49 µM; HEK293T cells, Vif self-association by quenched fluorescence, imaging, 24 h; 340,000 compounds, 0.35% hits; in the data active means inhibition above about 50%, passing the limit was not always enough
Large screens that a line does not name were inactive; ! = a repeat was not active. The list is not random: actives were taken first. Their share in the collection is about 1.7%.

CC(=O)NC[C@H]1[C@H](c2ccc(-c3ccccc3)cc2)[C@H](CO)N1C(=O)C1CCC1	none (no result: Vif inh)
O=C(Nc1ccccc1)c1csc(-c2ccccc2)n1	none
C[C@@H]1CN([C@H](C)CO)C(=O)c2cc(NC(=O)Nc3ccc(C(F)(F)F)cc3)ccc2O[C@@H]1CN(C)S(=O)(=O)c1cn(C)cn1	none (no result: Vif inh)
CC(C)NC(=O)N(C)C[C@H]1Oc2ncc(-c3ccc(C(=O)N(C)C)cc3)cc2C(=O)N([C@H](C)CO)C[C@@H]1C	none (no result: Vif inh)
Cc1cc(=O)[nH]c(SCC(=O)NC(C)C2CC3CCC2C3)c1C#N (configuration not stated)	FGF22 binding 43.7
COc1cccc(CNc2ccc3c(c2)CCC3)c1	Vif inh 59.8 (no result: F508del corr, FGF22 binding)
COc1ccccc1N1N=C(c2ccc([N+](=O)[O-])cc2)CC1c1ccccc1 (configuration not stated)	FGF22 binding 2.7 (no result: Vif inh)
COCC(=O)N(C)C[C@H]1Oc2ncc(-c3ccc(F)cc3)cc2C(=O)N([C@H](C)CO)C[C@@H]1C	none (no result: Vif inh)
C[C@H](CO)N1C[C@H](C)[C@H](CN(C)C(=O)Nc2ccc(C(F)(F)F)cc2)OCCCC[C@H](C)Oc2ccc(NS(=O)(=O)c3ccccc3)cc2C1=O	none (no result: Vif inh)
Cc1ccc(C)c(NC(=O)CCC(=O)N/N=C/c2cc([N+](=O)[O-])ccc2O)c1	F508del corr 9.9
C[C@@H]1CN([C@@H](C)CO)C(=O)c2cc(NS(C)(=O)=O)ccc2O[C@H]1CN(C)C(=O)Nc1cccc2ccccc12	none (no result: Vif inh)
CSC1=NC(=O)/C(=C/c2ccc(SC)cc2)S1	FGF22 binding 43
CC(=O)OC1CCC2(C)C3CCC4(C)C(C(C)=O)CCC4C3CC3OC32C1 (configuration not stated)	FGF22 binding 43.1
CCOc1ccc(/C=N/Nc2nc(N3CCCC3)nc(N3CCCC3)n2)cc1OC	none
CCNS(=O)(=O)c1c(C)cc(C)c(N(C)S(=O)(=O)c2ccccc2)c1C	FGF22 binding 43
CC1=C(/C=C/C(C)=C/C=C/C(C)=C/C(=O)O)C(C)(C)CCC1	Vif inh 65
CCCn1c(SCC(=O)Nc2cccc(C)n2)nc2c1c(=O)n(C)c(=O)n2C	FGF22 binding 43.1
COCC#Cc1ccc2c(c1)O[C@@H](CN(C)S(=O)(=O)c1ccc(OC)cc1)[C@H](C)CN([C@@H](C)CO)S2(=O)=O	none (no result: Vif inh)
COc1ccccc1C(=O)OCC(=O)Nc1ccccc1OC(F)F	none
CN1C(=O)c2cc(NC(=O)c3cccc(Cl)c3)ccc2OC[C@H]2O[C@@H](CC(=O)NC3CCCCC3)CC[C@H]21	FGF22 binding 1.4 (no result: Vif inh)
COc1ccc(-c2ccc3c(c2)[C@H]2[C@H](CCN2S(=O)(=O)c2ccc(F)cc2)[C@H](CO)N3C)cc1	none (no result: Vif inh)
COCC(=O)N1CCC2(CC1)CN(Cc1nccs1)[C@H](CO)c1c2c2ccc(OC)cc2n1C	none (no result: Vif inh)
Cc1ccccc1NC(=O)c1cc([N+](=O)[O-])ccc1NCCN1C(=O)CCC1=O	FGF22 binding 43
CCOc1ccc(/C=C2/SC(=O)NC2=S)cc1	none (no result: F508del corr, FGF22 binding)
COC(=O)c1ccccc1NC(=O)C/C(C)=N/NC(=O)Cc1ccc(Cl)cc1	none
C[C@H](CO)N1C[C@H](C)[C@H](CN(C)Cc2cccc(F)c2)Oc2ncc(-c3cccc(F)c3)cc2C1=O	none (no result: FGF22 binding, Vif inh)
c1ccc(Cn2cnc3ccccc32)cc1	none (no result: F508del corr, FGF22 binding)
C[C@@H]1CN([C@@H](C)CO)C(=O)c2cc(C3=CCCC3)cnc2O[C@H]1CN(C)C(=O)NC1CCCC1	none (no result: Vif inh)
C[C@@H]1CN([C@@H](C)CO)C(=O)c2cc(NC(=O)CCN3CCOCC3)ccc2O[C@H]1CN(C)Cc1ccccc1	none (no result: Vif inh)
CCCC#Cc1ccc2c(c1)O[C@@H](CN(C)C(=O)COC)[C@@H](C)CN([C@@H](C)CO)S2(=O)=O	none (no result: Vif inh)
O=S(=O)(N[C@@H]1CC[C@@H](CCn2cc(-c3ccccn3)nn2)O[C@H]1CO)c1cccc(F)c1	none (no result: Vif inh)
O=C1C=CC(=O)N1c1ccccc1N1C(=O)C=CC1=O	Vif inh 157
O=C(C(=O)N1CCN(Cc2ccccc2)CC1)c1c[nH]c2ccccc12	none
COCC(C)NC(=O)CCc1nnc(C2(c3ccc(Cl)cc3)CCC2)o1 (configuration not stated)	none (no result: F508del corr, FGF22 binding)
NNC(=O)C1CCCN1S(=O)(=O)c1ccc(Cl)cc1 (configuration not stated)	FGF22 binding 43.1
CCOC(=O)c1cn(CC#N)c2cc(F)c(F)cc2c1=O	FGF22 binding 43.0
